Here are results for eleven molecules from ChEMBL document CHEMBL3988442, “University of Dundee, Small-Polar-MMV Screening Library” (2021).

For some of these results: Potency and affinity values are given separately.

Holding throughout (set-up): scale not given: direction of the effect not stated beside the values
Experiment [1] addresses Protein translocase subunit SecA (Escherichia coli (strain K12)) (UniProt P10408). The experiment in a line: Assay to Identify E. coli SecA ATPase Inhibitors. Format: functional. The conditions noted are these: 30 µM.
Experiment [2] addresses T1, Ubiquitin-activating enzyme e1, putative (Leishmania donovani (strain BPK282A1)) (UniProt E9BSI1).
T1 sequence (whole entry): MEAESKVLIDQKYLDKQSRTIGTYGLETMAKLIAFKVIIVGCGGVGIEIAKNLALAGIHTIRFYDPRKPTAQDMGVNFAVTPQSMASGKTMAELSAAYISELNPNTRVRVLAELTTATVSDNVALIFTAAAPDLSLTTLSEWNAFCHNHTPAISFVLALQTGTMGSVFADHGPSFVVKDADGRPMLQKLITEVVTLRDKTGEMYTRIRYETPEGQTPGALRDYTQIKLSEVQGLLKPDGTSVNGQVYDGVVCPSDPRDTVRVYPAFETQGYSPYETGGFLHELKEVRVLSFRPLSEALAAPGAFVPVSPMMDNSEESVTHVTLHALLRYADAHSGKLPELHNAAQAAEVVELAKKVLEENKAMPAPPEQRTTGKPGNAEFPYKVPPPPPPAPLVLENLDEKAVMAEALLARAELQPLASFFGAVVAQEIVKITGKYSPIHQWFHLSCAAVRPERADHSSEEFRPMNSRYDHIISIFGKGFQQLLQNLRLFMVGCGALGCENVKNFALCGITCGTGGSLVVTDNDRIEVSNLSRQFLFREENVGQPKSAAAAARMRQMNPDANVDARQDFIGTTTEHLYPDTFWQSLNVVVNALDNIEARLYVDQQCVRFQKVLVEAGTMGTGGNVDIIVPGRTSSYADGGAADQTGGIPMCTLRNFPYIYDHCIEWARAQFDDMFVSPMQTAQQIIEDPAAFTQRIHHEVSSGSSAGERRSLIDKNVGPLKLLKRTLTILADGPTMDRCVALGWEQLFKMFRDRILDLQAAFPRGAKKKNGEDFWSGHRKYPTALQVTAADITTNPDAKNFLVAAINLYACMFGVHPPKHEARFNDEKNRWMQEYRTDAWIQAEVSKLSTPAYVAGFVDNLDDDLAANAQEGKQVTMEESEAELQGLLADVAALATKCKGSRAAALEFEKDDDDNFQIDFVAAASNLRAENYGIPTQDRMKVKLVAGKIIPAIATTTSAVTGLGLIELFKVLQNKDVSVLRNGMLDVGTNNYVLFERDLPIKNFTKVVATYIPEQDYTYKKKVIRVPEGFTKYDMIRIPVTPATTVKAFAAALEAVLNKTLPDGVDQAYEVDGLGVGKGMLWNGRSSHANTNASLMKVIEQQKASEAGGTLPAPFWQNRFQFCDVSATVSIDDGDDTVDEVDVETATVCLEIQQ
The experiment is described as follows: Leishmania donovani Ubiquitin Activating Enzyme (LdE1). Format: functional. The conditions noted are these: 30 µM.

Experiment [3] deals with AMP-activated protein kinase, AMPK (Homo sapiens) (UniProt P54646+O43741+P54619+Q9UGJ0+Q9Y478+Q13131+Q9UGI9). The experiment in a line: AMP-dependent Kinase enzyme assay. An in vitro enzyme assay that detects ADP turnover that is directly proportional to AMPK activity. This uses naive AMPK that is activated during the assay with MK-8722. Format: functional. Conditions: 30 µM.

Experiment [4] concerns the target Sialic acid-binding Ig-like lectin 9 (Homo sapiens) (UniProt Q9Y336). The experiment in a line: Hs-Siglec9 ALPHAscreen SOP 20170721. Conditions: 10 µM.
The next experiment deals with Trypanosoma cruzi. The experiment in a line: Trypanosoma cruzi phosphomannomutase and mannose-1-phosphate guanylyltransferase assay. The experiment is classed as functional. The conditions noted are these: 10 µM.
For experiment [5], the target named is T2, Arginase-2, mitochondrial (Homo sapiens) (UniProt P78540).
T2 sequence (whole entry): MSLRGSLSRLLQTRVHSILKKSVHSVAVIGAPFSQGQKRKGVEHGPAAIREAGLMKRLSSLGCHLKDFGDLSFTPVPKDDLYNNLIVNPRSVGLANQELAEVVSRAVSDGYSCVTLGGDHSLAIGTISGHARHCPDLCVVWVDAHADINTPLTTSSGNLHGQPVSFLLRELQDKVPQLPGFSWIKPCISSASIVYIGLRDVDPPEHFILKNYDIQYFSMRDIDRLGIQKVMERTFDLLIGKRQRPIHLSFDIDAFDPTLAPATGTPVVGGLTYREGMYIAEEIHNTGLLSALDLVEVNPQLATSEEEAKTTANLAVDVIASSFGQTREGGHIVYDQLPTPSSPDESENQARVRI
The experiment is described as follows: in vitro enzyme assay to detect the production of urea directly proportional to the activity of Arginase II. Note: in the data most compounds retested in dose-response had high values. The experiment is classed as functional. The conditions noted are these: 33.3 µM.

Experiment [6] addresses T3, Proteasome subunit beta (Trypanosoma cruzi) (UniProt O96673).
T3 sequence (whole entry): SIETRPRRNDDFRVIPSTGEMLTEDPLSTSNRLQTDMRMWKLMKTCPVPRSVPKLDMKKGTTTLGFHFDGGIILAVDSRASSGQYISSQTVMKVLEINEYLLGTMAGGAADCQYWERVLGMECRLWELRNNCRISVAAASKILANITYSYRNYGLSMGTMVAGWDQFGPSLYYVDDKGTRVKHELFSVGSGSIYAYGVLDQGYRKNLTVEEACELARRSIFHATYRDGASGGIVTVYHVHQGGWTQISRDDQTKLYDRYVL
The experiment in a line: Trypanosoma cruzi proteasome chymotrypsin-like activity (TcProtChymo) assay. Note: in the data most compounds retested in dose-response had high values. Format: functional. Conditions: 9.37 µM.

The species named for the next experiment is Homo sapiens. The experiment is described as follows: To identify inhibition of the IFN signalling (Jak-Stat) pathway via expression of an eGFP reporter gene under the control of an IFN-stimulated response element (ISRE) containing MxA promoter. Format: functional. The conditions noted are these: 30 µM.
For experiment [7], the target named is T4, Tyrosyl-tRNA synthetase, putative (Trypanosoma cruzi (strain CL Brener)) (UniProt Q4DSP6).
T4 sequence (whole entry): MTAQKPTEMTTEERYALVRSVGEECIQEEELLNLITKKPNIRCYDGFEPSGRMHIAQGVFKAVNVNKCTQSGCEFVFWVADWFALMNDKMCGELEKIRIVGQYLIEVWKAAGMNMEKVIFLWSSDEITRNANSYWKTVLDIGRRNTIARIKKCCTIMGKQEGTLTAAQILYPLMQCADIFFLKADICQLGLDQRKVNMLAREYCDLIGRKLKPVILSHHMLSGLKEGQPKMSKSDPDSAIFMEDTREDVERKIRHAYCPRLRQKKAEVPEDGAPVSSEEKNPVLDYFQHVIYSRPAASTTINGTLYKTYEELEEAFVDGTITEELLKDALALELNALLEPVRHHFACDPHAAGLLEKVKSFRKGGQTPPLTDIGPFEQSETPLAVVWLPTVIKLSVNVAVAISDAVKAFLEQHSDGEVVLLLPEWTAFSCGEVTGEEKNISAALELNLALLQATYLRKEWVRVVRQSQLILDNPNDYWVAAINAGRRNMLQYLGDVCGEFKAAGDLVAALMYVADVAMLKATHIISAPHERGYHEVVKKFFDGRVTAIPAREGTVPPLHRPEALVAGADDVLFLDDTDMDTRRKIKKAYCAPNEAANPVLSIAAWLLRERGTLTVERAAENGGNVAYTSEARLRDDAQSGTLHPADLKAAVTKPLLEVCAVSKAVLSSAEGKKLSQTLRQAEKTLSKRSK
The experiment in a line: Trypanosoma cruzi tyrosyl tRNA synthetase (TcYRS) _High Tyrosine SOP. Note: in the data most compounds retested in dose-response had high values. Format: functional. Conditions: 30 µM.

Experiment [8] concerns the target T4, Tyrosyl-tRNA synthetase, putative (Trypanosoma cruzi (strain CL Brener)). The experiment in a line: Trypanosoma cruzi tyrosyl tRNA synthetase (TcYRS) SOP. The conditions noted are these: 30 µM. Format: functional.
Experiment [9] deals with Chromo domain-containing protein 1 (Saccharomyces cerevisiae (strain ATCC 204508 / S288c) (Baker's yeast)) (UniProt P32657). The experiment is described as follows: ScCHD-1 Enzyme Inhibition Assay. Note: in the data most compounds retested in dose-response had high values. The experiment is classed as functional. Conditions: 30 µM.
Chain of Chromo domain-containing protein 1 (Saccharomyces cerevisiae (strain ATCC 204508 / S288c) (Baker's yeast)) (P32657 whole entry, the tested form may be a part): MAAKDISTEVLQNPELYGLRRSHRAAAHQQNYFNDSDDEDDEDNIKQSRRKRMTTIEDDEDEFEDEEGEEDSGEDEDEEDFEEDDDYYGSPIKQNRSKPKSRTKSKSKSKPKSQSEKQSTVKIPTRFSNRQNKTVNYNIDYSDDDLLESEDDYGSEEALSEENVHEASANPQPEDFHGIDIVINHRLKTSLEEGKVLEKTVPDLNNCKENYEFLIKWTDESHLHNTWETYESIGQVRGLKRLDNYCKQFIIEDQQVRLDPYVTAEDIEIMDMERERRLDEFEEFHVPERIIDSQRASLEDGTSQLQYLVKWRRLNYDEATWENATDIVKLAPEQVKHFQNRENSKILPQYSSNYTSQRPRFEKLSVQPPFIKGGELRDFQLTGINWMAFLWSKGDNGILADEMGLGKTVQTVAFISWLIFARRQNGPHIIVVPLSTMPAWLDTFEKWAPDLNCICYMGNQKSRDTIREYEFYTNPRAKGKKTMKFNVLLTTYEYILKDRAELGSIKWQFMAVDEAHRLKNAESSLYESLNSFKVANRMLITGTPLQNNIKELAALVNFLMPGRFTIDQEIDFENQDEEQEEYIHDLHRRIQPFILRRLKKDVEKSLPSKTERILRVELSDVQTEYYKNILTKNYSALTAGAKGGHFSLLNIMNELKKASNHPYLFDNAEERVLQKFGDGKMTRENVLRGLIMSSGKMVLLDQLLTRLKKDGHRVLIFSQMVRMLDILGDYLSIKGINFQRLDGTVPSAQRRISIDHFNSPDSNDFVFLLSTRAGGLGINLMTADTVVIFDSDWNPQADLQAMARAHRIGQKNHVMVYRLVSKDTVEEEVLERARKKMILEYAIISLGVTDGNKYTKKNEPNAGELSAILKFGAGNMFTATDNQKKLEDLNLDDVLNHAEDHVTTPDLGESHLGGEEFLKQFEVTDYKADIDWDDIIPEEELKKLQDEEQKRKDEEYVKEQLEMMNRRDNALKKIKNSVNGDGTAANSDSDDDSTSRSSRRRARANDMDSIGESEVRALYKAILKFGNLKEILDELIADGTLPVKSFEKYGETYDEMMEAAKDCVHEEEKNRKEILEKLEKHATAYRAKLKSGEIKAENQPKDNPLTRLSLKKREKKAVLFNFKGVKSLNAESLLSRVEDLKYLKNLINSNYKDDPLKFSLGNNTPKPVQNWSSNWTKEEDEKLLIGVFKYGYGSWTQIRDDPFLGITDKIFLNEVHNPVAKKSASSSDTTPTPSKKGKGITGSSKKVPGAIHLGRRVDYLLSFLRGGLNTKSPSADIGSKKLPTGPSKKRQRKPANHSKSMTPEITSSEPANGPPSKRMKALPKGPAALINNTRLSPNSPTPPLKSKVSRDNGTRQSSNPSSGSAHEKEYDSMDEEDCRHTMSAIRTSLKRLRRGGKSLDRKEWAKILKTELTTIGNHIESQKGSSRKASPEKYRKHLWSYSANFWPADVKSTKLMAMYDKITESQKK

Chain of Protein translocase subunit SecA (Escherichia coli (strain K12)) (P10408 whole entry): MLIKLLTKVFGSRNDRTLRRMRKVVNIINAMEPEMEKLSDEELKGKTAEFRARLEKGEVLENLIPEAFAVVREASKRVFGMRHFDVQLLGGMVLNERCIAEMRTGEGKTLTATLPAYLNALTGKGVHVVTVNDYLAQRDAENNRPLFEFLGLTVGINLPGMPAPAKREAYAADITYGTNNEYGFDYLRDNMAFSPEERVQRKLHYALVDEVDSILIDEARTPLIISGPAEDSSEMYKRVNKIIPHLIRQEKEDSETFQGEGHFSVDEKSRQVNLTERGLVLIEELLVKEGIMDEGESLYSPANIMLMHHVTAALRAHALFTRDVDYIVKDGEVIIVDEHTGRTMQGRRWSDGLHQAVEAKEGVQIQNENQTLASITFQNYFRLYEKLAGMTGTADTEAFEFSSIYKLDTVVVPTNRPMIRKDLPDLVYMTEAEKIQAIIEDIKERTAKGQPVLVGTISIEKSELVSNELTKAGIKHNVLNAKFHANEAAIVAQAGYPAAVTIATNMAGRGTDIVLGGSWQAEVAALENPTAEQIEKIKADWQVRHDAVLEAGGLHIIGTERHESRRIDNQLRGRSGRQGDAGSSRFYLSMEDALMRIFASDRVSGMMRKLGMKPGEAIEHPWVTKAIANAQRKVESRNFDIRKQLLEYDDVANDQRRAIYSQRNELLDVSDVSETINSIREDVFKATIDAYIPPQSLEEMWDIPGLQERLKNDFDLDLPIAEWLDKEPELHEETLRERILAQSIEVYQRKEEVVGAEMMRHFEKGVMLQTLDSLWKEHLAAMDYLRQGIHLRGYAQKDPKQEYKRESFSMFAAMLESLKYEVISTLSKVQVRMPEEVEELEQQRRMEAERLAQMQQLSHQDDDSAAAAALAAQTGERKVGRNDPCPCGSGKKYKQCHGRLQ
Chain of Sialic acid-binding Ig-like lectin 9 (Homo sapiens) (Q9Y336 whole entry): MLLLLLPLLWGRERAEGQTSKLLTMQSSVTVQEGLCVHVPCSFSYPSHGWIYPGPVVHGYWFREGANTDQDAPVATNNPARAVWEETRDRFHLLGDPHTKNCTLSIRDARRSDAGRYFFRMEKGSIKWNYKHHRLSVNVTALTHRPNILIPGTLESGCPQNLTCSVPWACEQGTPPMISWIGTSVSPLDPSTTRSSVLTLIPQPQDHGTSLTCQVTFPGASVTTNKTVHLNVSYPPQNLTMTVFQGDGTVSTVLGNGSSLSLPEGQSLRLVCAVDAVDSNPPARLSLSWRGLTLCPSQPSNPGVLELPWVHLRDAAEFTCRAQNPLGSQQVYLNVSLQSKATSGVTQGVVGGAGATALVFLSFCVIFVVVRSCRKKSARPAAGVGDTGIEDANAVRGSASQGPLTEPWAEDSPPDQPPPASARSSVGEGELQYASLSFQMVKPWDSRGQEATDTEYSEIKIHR

In the case of `CN(C)c1ccc(CNC(=O)c2ccc(Cl)cc2F)cc1`, the Percent Effect was -6.46% in experiment [1]; 21.1% in experiment [2]; -2.58% in experiment [3]; 2.05% in [4]; 1.46% in the experiment on Trypanosoma cruzi; -4.73% in experiment [5]. Moreover, the Percent Effect was 13.7% in [6]; 11.1% in the experiment filed under Homo sapiens; 4.25% in experiment [7]; 20.8% in [8]; -6.29% in experiment [9].

Turning to `COC(=O)c1cccc(C(=O)N2CCCCC2CCn2ccnc2C)c1` (stereo unspecified), the Percent Effect in experiment [1] was -7.31%; in experiment [2], 8%; in experiment [3], 0.551%; in experiment [4], 4.41%; in the experiment with Trypanosoma cruzi it was 0.487%; in experiment [5] it was -0.521%. The Percent Effect in experiment [6] was 25.5%; in the experiment listed under Homo sapiens, 13.4%; in experiment [7], 3.83%; in [8], 11.1%; in [9], -2.11%.

Take `CCCn1cc(C(=O)N(C)Cc2nc(-c3ccccn3)no2)c(C)n1`: the Percent Effect in experiment [1] was -2.06%; in [2] it was 5.33%; in [3], -2.74%; in [4] it was 4.11%; in the experiment with Trypanosoma cruzi it was -2.43%; in [5], 4.69%. Besides, the Percent Effect in [6] was 18.8%; in the experiment listed under Homo sapiens, 17%; in experiment [7], 6.01%; in experiment [8], 13.6%; in [9], -5.18%.

Turning to `CCNC(=O)[C@@H]1C[C@H](NC(=O)c2ccccc2C#N)CN1CCCSC`, the Percent Effect was -6.15% in experiment [1]; -2.74% in [2]; -0.485% in [3]; 8.44% in [4]; 0.794% with Trypanosoma cruzi; 0.399% in experiment [5]. Also, the Percent Effect was 11.4% in experiment [6]; -3.71% in the experiment listed under Homo sapiens; 2.08% in [7]; 18.5% in experiment [8]; 1.18% in [9].

On to `CCn1c(C)nnc1CN(C)C1CCN(CCn2cccn2)C1` (stereo unspecified), for which the Percent Effect was -1.14% in [1]; 15.6% in [2]; 0.0585% in experiment [3]; -11.5% in experiment [4]; -0.686% in the experiment with Trypanosoma cruzi; -1.05% in experiment [5]. Moreover, the Percent Effect is 17.9% in experiment [6]; 20.6% in the experiment filed under Homo sapiens; 14.3% in experiment [7]; 23.5% in experiment [8]; -17.4% in experiment [9].

As for `Cc1ccc(-c2ncc(C(=O)NCCS(N)(=O)=O)s2)c(C)c1`, the Percent Effect is -7.16% in experiment [1]; 5.41% in experiment [2]; -2.36% in experiment [3]; 0.84% in experiment [4]; -5% with Trypanosoma cruzi; -3.61% in [5]. For the same molecule, the Percent Effect in experiment [6] was 9.55%; in the experiment listed under Homo sapiens, 21.4%; in experiment [7] it was 0.493%; in experiment [8] it was -1.24%; in [9], -4.18%.

For `O=C1CC(c2cccs2)c2snc(C(=O)O)c2N1` (stereo unspecified), the Percent Effect in experiment [1] is -2.26%; in [2], 4.17%; in experiment [3] it was -2.53%; in experiment [4] it was 8.18%; in the experiment with Trypanosoma cruzi, 4.76%; in [5], 3.09%. Also, the Percent Effect in experiment [6] is 2.63%; in the experiment listed under Homo sapiens it was 1.26%; in [7], 2.1%; in [8], 5.13%; in experiment [9] it was -3.46%.

Turning to `O=C(NCC(F)F)N1CCC(n2ccc(C(F)(F)F)n2)CC1`, the Percent Effect in experiment [1] is -2.09%; in [2] it was 5.48%; in experiment [3], -1.59%; in experiment [4] it was 3.79%; in the experiment with Trypanosoma cruzi, 5.09%; in [5], 8.64%. Also, the Percent Effect in experiment [6] was 10.3%; in the experiment filed under Homo sapiens, 0.988%; in experiment [7] it was 2.15%; in [8], 7.5%; in experiment [9] it was -4.48%.

For the molecule `CCOc1cccc(C(=O)NCCC(=O)Nc2ccncc2)c1`, the Percent Effect in experiment [1] is -1.91%; in [2] it was -5.26%; in experiment [3], 3.2%; in experiment [4], -0.438%; in the experiment on Trypanosoma cruzi it was -2.43%; in [5], 8.28%. The Percent Effect in experiment [6] was 13.7%; in the experiment listed under Homo sapiens it was 3.36%; in experiment [7] it was 4.25%; in experiment [8], 10.4%; in experiment [9], -3.67%.

`CS(=O)(=O)N1CC[C@H]2O[C@H](C(=O)NCCc3ccncc3)CC[C@H]21`: the Percent Effect in [1] was -7.37%; in experiment [2], 0%; in experiment [3], 5.86%; in [4], -3.48%; with Trypanosoma cruzi, -2.51%; in experiment [5] it was -57.5%. Moreover, the Percent Effect was -1.03% in experiment [6]; 15% in the experiment filed under Homo sapiens; 2.08% in [7]; -15% in [8]; 3.45% in experiment [9].

As for `O=C(c1nc(=O)[nH][nH]1)N1CCCC(c2cc(C(F)(F)F)[nH]n2)C1` (stereo unspecified), the Percent Effect in experiment [1] is -9.02%; in [2], -8.11%; in experiment [3] it was -7.65%; in experiment [4], 26.3%; in the experiment with Trypanosoma cruzi, 11.2%; in experiment [5], 2.77%. Also, the Percent Effect is 10.8% in [6]; 15.2% in the experiment listed under Homo sapiens; 5.94% in [7]; 13.4% in experiment [8]; -7.89% in [9].
